# Test results: PubChem BioAssay (Tox21)
# Values joined by “and” are separate entries in the source; they are usually repeats but may differ in a detail not shown here. Equal values may be shown once. Records with an inconclusive call do not appear. Where a call stands in place of a potency, no number is given. The source holds several records for some structures; these can differ, active in one and inactive in another. Active and inactive are the calls of the source. Unless noted, calls follow the shape of the dose curve; as a rule, active = well fitted curve in the direction sought with a large enough effect in the repeat runs; inconclusive = weak or mixed curves; inactive = no such curve, though single readings can be large; an effect the other way counts as inactive or inconclusive.
# What was measured:
# [1] = qHTS assay to identify small molecule antagonists of the glucocorticoid receptor (GR) signaling pathway - cell viability counter screen (AID 720693); also: nearly all actives have a fitted effect of over 55% in size
# [2] = qHTS assay for identifying genotoxic compounds that show differential cytotoxicity against isogenic chicken DT40 cell lines with known DNA damage response pathways - wild type cell line (AID 743012); also: nearly all actives have a fitted effect of over 60% in size; also: potency is read from the fitted curve at half-maximal effect
# Procedure, shortened: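 Cytotoxicity in repair-proficient parental chicken DT40 cells serves as the comparator for Rad54/Ku70- and Rev3-deficient lines. Cells were exposed to compounds for 40 h at 37 C/5% CO2, and ATP-based luminescence (CellTiter-Glo) measured viability.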
# [3] = qHTS assay for identifying genotoxic compounds that show differential cytotoxicity against isogenic chicken DT40 cell lines with known DNA damage response pathways - Rev3 mutant cell line (AID 743014); also: nearly all actives have a fitted effect of over 55% in size; also: potency is read from the fitted curve at half-maximal effect
# [4] = qHTS assay to identify small molecule antagonists of the androgen receptor (AR) signaling pathway - cell viability counter screen (AID 743033; also: nearly all actives have a fitted effect of over 45% in size; also: potency is read from the fitted curve at half-maximal effect)
# [5] = qHTS assay to identify small molecule antagonists of the androgen receptor (AR) signaling pathway using the MDA cell line - cell viability counter screen (AID 743041; also: nearly all actives have a fitted effect of over 45% in size)
# Procedure, shortened: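 Cytotoxicity counter screen: MDA-kb2 AR-luc cells, compound + R1881, 16 h, 37C, 0% CO2; CellTiter-Fluor added at 15.5 h, fluorescence read after 30 min.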
# [6] = qHTS assay for identifying genotoxic compounds that show differential cytotoxicity against isogenic chicken DT40 cell lines with known DNA damage response pathways - Rad54/Ku70 mutant cell line (AID 743015); also: nearly all actives have a fitted effect of over 60% in size; also: potency is read from the fitted curve at half-maximal effect
# [7] = target: Androgen receptor (Homo sapiens) (UniProt P10275); assay: qHTS assay to identify small molecule antagonists of the androgen receptor (AR) signaling pathway (AID 743035; active = well fitted inhibition curve with a large enough effect in the signal ratio in the repeat runs, not every such curve was filed as active; the % refers to the signal ratio; also: potency is read from the fitted curve at half-maximal effect)
# Chain of Androgen receptor (Homo sapiens) (P10275 whole entry, looked up): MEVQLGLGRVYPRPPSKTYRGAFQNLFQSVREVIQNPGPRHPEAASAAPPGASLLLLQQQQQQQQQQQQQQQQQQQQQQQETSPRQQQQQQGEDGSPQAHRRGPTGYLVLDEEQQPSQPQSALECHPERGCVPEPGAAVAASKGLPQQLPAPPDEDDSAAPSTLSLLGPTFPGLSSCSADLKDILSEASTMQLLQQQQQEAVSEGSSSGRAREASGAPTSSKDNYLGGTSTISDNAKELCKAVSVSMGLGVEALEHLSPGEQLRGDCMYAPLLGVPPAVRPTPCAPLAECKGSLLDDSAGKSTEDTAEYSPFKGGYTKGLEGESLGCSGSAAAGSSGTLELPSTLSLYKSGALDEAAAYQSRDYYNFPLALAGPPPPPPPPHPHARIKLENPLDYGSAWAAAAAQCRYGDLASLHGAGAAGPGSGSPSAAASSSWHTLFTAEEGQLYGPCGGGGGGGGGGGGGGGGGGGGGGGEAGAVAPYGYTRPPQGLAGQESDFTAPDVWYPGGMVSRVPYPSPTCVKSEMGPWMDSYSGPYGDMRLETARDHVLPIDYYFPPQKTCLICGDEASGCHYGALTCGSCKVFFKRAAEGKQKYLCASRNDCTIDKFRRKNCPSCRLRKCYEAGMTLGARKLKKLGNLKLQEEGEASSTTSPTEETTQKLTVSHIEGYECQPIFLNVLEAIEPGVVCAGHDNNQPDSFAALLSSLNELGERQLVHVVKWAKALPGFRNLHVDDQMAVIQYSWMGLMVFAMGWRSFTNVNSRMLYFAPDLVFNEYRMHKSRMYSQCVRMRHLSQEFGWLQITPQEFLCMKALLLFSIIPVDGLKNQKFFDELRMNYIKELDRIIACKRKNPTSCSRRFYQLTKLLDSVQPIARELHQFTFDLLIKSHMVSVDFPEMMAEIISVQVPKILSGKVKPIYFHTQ
# Procedure, shortened: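 Steps: seed AR-UAS-bla GripTite HEK293 cells, incubate 4 h at 37C; pin in test compound, then add agonist R1881; incubate 16 h at 37C; add LiveBLAzer B/G FRET substrate, 2 h at room temperature; read fluorescence.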
# [8] = target: Androgen receptor (Homo sapiens) (UniProt P10275); assay: qHTS assay to identify small molecule agonists of the androgen receptor (AR) signaling pathway (AID 743036; active = well fitted activation curve with a large enough effect in the signal ratio in the repeat runs, with a control signal flat, not every such curve was filed as active; the % refers to the signal ratio)
# Procedure, shortened: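 Fluorescence from a beta-lactamase FRET substrate served as read-out in AR-UAS-bla GripTite HEK293 cells. Cells were treated with DMSO-dissolved compounds for 16 h at 37C, then with LiveBLAzer B/G substrate for 2 h at room temperature.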
# [9] = target: Androgen receptor (Homo sapiens) (UniProt P10275); assay: qHTS assay to identify small molecule agonists of the androgen receptor (AR) signaling pathway using the MDA cell line (AID 743040; also: nearly all actives have a fitted effect of over 20% in size)
# Procedure, shortened: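 Luciferase read-out, ONE-Glo, 30 min RT. Cells: MDA-kb2 AR-luc, MMTV promoter with AR and GR response elements. Compound exposure 16 h, 37C, 0% CO2, after 5 h pre-incubation. qHTS agonist mode.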
# [10] = target: Androgen receptor (Homo sapiens) (UniProt P10275); assay: qHTS assay to identify small molecule antagonists of the androgen receptor (AR) signaling pathway using the MDA cell line (AID 743042; also: nearly all actives have a fitted effect of over 55% in size; also: potency is read from the fitted curve at half-maximal effect)
# Procedure, shortened: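 MDA-kb2 breast carcinoma cells carrying MMTV-luciferase (AR/GR responsive) were co-treated with compounds and the agonist R1881 for 16 h at 37C. Inhibition read as ONE-Glo luminescence; CellTiter-Fluor fluorescence measured in parallel for cytotoxicity.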
smiles,measurement,setting,value
CC(Cc1ccccc1)NCCn1cnc2c1c(=O)n(C)c(=O)n2C (stereo not given),Potency,[1],inactive
same,Potency,[2],67.7 µM (active)
same,Potency,[3],inactive
same,Potency,[4],inactive
same,Potency,[5],inactive
CC1=C2[C@H]3OC(=O)[C@@H](C)[C@@H]3CC[C@@]2(C)C=CC1=O,Potency,[1],inactive
same,Potency,[2],inactive
same,Potency,[6],inactive
same,Potency,[4],inactive
same,Potency,[5],inactive
N#CN=C1SCCN1Cc1ccc(Cl)nc1,Potency,[1],inactive
same,Potency,[2],inactive
same,Potency,[3],inactive
same,Potency,[4],inactive
same,Potency,[5],inactive
CCC(=O)OC1(c2ccccc2)CCN(C)CC1,Potency,[1],inactive
same,Potency,[6],inactive
same,Potency,[4],inactive
same,Potency,[5],inactive
O=C1C2CC=CCC2C(=O)N1SC(Cl)(Cl)Cl (stereo not given),Potency,[2],473 nM (active) and 6.83 µM (active) and 120 nM (active)
same,Potency,[3],531 nM (active) and 683 nM (active) and 107 nM (active)
same,Potency,[6],596 nM (active) and 2.42 µM (active) and 135 nM (active)
same,Potency,[4],inactive and 3.41 µM (active)
CCN[C@@H](C)Cc1ccccc1,Potency,[1],inactive
same,Potency,[2],inactive
same,Potency,[4],inactive
same,Potency,[7],inactive
same,outcome,[8],inactive
same,outcome,[9],inactive
same,Potency,[5],inactive
same,Potency,[10],inactive
CC(C)(C)c1cc(O)ccc1O,Potency,[2],4.22 µM (active) and 7.7 µM (active)
same,Potency,[6],6.68 µM (active) and 48.6 µM (active) and 12.2 µM (active)
same,Potency,[4],inactive and 26.8 µM (active)
same,Potency,[5],inactive
CCOC1Oc2ccc(OS(C)(=O)=O)cc2C1(C)C (stereo not given),Potency,[1],inactive
same,Potency,[3],27.1 µM (active)
same,Potency,[6],54 µM (active)
same,Potency,[7],43.3 µM (active)
same,outcome,[8],inactive
same,outcome,[9],inactive
same,Potency,[10],60.6 µM (active)
N#CC(Br)(Br)C(N)=O,Potency,[1],inactive
same,Potency,[3],61.1 µM (active)
same,Potency,[6],61.1 µM (active)
C=C1CC[C@@]2(O)[C@H]3Cc4ccc(O)c5c4[C@@]2(CCN3CC2CC2)[C@H]1O5,Potency,[2],inactive
same,Potency,[6],inactive
same,Potency,[4],inactive
same,Potency,[5],inactive
C[C@@H](N)[C@@H](O)c1ccccc1,Potency,[1],inactive
same,Potency,[4],inactive
same,Potency,[5],inactive
OCC(Cl)CCl (stereo not given),Potency,[2],inactive
same,Potency,[3],inactive
same,Potency,[6],inactive
same,Potency,[4],inactive
same,Potency,[5],inactive
CCOC(=O)c1ncn2c1CN(C)C(=O)c1c(I)cccc1-2,Potency,[1],inactive
same,Potency,[3],inactive
same,Potency,[4],inactive
same,Potency,[5],inactive
O=P(O)(O)c1ccccc1,Potency,[1],inactive
same,Potency,[3],inactive
same,Potency,[6],inactive
same,Potency,[4],inactive
same,Potency,[5],inactive
ClC1=C(Cl)C2(Cl)C(CBr)CC1(Cl)C2(Cl)Cl (stereo not given),Potency,[3],27.3 µM (active)
same,Potency,[6],30.6 µM (active)
same,Potency,[4],inactive
same,Potency,[5],inactive
NC1(c2ccccc2)CCCCC1,Potency,[1],inactive
same,Potency,[2],60.6 µM (active)
same,Potency,[4],inactive
same,Potency,[5],inactive
NCCOS(=O)(=O)O,Potency,[2],inactive
same,Potency,[3],inactive
same,Potency,[6],inactive
same,Potency,[4],inactive
same,Potency,[5],inactive
OP(O)c1ccccc1,Potency,[2],inactive
same,Potency,[3],inactive
same,Potency,[6],inactive
same,Potency,[4],inactive
same,Potency,[7],inactive
same,outcome,[8],inactive
same,outcome,[9],inactive
same,Potency,[5],inactive
same,Potency,[10],inactive
CC[C@@H](CO)NC(=O)[C@@H]1C=C2c3cccc4c3c(cn4C)C[C@H]2N(C)C1,Potency,[2],13.3 µM (active)
same,Potency,[4],inactive
same,Potency,[5],inactive
CCOC(=O)N(C)N=O,Potency,[1],inactive
same,Potency,[2],inactive
same,Potency,[4],inactive
same,Potency,[5],inactive
CCCOC(=O)Cc1ccc(OCC(=O)N(CC)CC)c(OC)c1,Potency,[1],inactive
same,Potency,[6],inactive
same,Potency,[4],inactive
same,Potency,[5],inactive
O=[N+]([O-])CCO,Potency,[1],inactive
same,Potency,[2],inactive
same,Potency,[6],inactive
same,Potency,[4],inactive
same,Potency,[5],inactive
C[C@]12C=CC(=O)C=C1CC[C@@H]1[C@@H]2CC[C@@]2(C)[C@H]1CC[C@]2(C)O,Potency,[2],23.7 µM (active)
same,Potency,[3],11.9 µM (active)
same,Potency,[6],29.8 µM (active)
same,Potency,[4],inactive
same,Potency,[5],inactive
N=C(N)[Se],Potency,[2],4.87 µM (active)
same,Potency,[3],2.44 µM (active)
same,Potency,[6],2.44 µM (active)
same,Potency,[4],inactive
same,Potency,[5],inactive
CC[C@H](O)C(C[C@H](C)N(C)C)(c1ccccc1)c1ccccc1,Potency,[1],inactive
same,Potency,[2],62.3 µM (active)
same,Potency,[4],inactive
same,Potency,[5],inactive
CCOC(=O)NC(C)(C)Cc1ccc(Cl)cc1,Potency,[1],inactive
same,Potency,[3],inactive
same,Potency,[4],inactive
same,Potency,[7],inactive
same,outcome,[8],inactive
same,outcome,[9],inactive
same,Potency,[5],inactive
same,Potency,[10],inactive
NNCc1ccccc1,Potency,[2],inactive
same,Potency,[3],inactive
same,Potency,[6],inactive
same,Potency,[4],inactive
same,Potency,[5],inactive
O=S1(=O)OCCO1,Potency,[2],inactive
same,Potency,[3],inactive
same,Potency,[6],inactive
same,Potency,[4],inactive
same,Potency,[7],inactive
same,outcome,[8],inactive
same,outcome,[9],inactive
same,Potency,[5],inactive
same,Potency,[10],inactive
CCCOc1nn(C(=O)NS(=O)(=O)c2ccccc2C(=O)OC)c(=O)n1C,Potency,[1],inactive
same,Potency,[2],inactive
same,Potency,[6],inactive
same,Potency,[7],inactive
same,outcome,[8],inactive
same,outcome,[9],inactive
same,Potency,[5],inactive
same,Potency,[10],inactive
CON(C)C(=O)Nc1ccc(Br)c(Cl)c1,Potency,[3],61.1 µM (active)
same,Potency,[4],inactive
same,Potency,[5],inactive
CC[C@@H](CO)NC(=O)[C@@H]1C=C2c3cccc4[nH]cc(c34)C[C@H]2N(C)C1,Potency,[2],inactive
same,Potency,[3],inactive
same,Potency,[6],inactive
same,outcome,[8],inactive
same,outcome,[9],inactive
same,Potency,[5],inactive
CCN(CC)C1CCCCC1,Potency,[1],inactive
same,Potency,[3],inactive
same,Potency,[4],inactive
same,Potency,[7],inactive
same,outcome,[8],inactive
same,outcome,[9],inactive
same,Potency,[5],inactive
same,Potency,[10],inactive
COc1ccccc1OC,Potency,[1],inactive
same,Potency,[3],inactive
same,Potency,[6],inactive
same,Potency,[4],inactive
same,Potency,[5],inactive
CCCCS(=O)(=O)Cl,Potency,[1],inactive
same,Potency,[3],inactive
same,Potency,[6],inactive
same,Potency,[4],inactive
same,Potency,[5],inactive
CNC(=O)Oc1cc(C)c(N(C)C)c(C)c1,Potency,[1],inactive
same,Potency,[4],inactive
same,Potency,[5],inactive
O=C(NC(=O)c1c(F)cccc1F)Nc1cc(Cl)c(F)c(Cl)c1F,Potency,[1],inactive
same,Potency,[2],8.42 µM (active)
same,Potency,[4],inactive
same,Potency,[5],inactive
CCOP(=S)(OCC)Oc1ccc(Cl)cc1Cl,Potency,[1],inactive
same,Potency,[3],inactive
same,Potency,[6],inactive
same,Potency,[4],inactive
same,Potency,[5],inactive
C=C(C)[C@H]1CN[C@H](C(=O)O)[C@H]1CC(=O)O,Potency,[1],inactive
same,Potency,[4],inactive
same,Potency,[5],inactive
CC(C)(N)Cc1ccc(Cl)cc1,Potency,[1],inactive
same,Potency,[6],inactive
same,Potency,[4],inactive
same,Potency,[5],inactive
C=CCN1CC[C@]23CCCC[C@H]2[C@H]1Cc1ccc(O)cc13,Potency,[2],21.1 µM (active)
same,Potency,[6],inactive
same,Potency,[4],inactive
CCN[C@@H](C)Cc1cccc(C(F)(F)F)c1,Potency,[1],inactive
same,Potency,[3],16.9 µM (active)
same,Potency,[6],21.3 µM (active)
same,Potency,[4],inactive
same,Potency,[5],inactive
O=C(O)C(F)(F)C(F)(F)C(F)(F)C(F)(F)C(F)(F)C(F)(F)F,Potency,[1],inactive
same,Potency,[3],inactive
same,Potency,[6],inactive
same,Potency,[4],inactive
same,Potency,[5],inactive
CCNc1nc(NCC)nc(SC)n1,Potency,[1],inactive
same,Potency,[4],inactive
same,Potency,[5],inactive
